Screens: PubChem BioAssay, several laboratories
A selection: hits, their analogues and other compounds. The true share with any hit is near 8.7%.
Smad3 inh – blocks human Smad3 binding to FoxH1 peptide | TR-FRET Smad3/Dy647-FoxH1 peptide binding, europium anti-His | inhibition, % at 25 µM | 0.29% of 88,000 active | P84022;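 active means compounds that reduce the energy-transfer binding signal between the protein and its labelled peptide by more than half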;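 further: 0% = Smad3 plus labelled peptide maximal FRET and 100% = peptide-only background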
PostGolgi yeast – growth inhibition of a yeast mutant, post-Golgi transport screen; post-Golgi transport phenotypic cell assay; inhibition, % at 10 µM; 0.9% of 98,000 active;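 further: yeast cells grown in 1536-well plates; yeast grown about 18 h at 30C before absorbance read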
hDAT+cocaine – changed human dopamine transporter uptake under cocaine IC80 | LLC-PK1 hDAT cells, [14C]-dopamine uptake with cocaine IC80; actives deviate in either direction | B-score at 10 µM | 1.3% of 110,000 active;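 active means Z score or B-score, a plate-position-corrected score, falls beyond the plate's 99.7% confidence bounds, in either direction; inactive means both scores lie inside the 99.7% bounds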;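 further: scored against the spread of the other compound wells on the same plate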
Target sequence (Q01959 whole entry, looked up): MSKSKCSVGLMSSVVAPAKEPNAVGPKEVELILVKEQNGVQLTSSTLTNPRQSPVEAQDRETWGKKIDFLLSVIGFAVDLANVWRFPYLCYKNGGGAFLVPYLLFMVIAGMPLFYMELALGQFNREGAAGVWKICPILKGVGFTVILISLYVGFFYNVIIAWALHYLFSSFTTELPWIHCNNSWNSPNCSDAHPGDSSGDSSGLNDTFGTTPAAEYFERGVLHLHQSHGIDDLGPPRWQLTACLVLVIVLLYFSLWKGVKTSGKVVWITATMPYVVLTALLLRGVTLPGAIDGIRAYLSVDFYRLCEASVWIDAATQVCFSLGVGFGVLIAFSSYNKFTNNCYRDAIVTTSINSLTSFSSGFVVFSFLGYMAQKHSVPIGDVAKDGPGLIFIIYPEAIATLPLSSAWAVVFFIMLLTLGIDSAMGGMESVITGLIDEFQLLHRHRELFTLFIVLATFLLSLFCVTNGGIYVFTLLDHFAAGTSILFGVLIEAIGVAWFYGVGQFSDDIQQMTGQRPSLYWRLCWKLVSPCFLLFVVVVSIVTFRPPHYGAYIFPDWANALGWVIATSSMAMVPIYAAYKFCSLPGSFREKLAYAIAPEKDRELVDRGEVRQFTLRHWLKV
TNAP act mid DEA – activates human TNAP at intermediate phosphate acceptor concentration; P05186; purified TNAP, CDP-star luminescence, 100 mM DEA, 30 min; stronger effect = higher value; scale: 0 levamisole-inhibited, 1 vehicle-only enzyme; activation factor at 20 µM; 64,000 tested, under 10 active; AID 813;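 active means activation factor of at least 2 at 20 µM, relative to controls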
Cav3 T inh – blocks human Cav3.2 T-type calcium channel; O95180; Cav3.2-expressing cells, Fluo-4 calcium fluorescence FDSS; stronger effect = lower value; B-score at 10 µM; 4% of 100,000 active;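 active means single-dose well whose peak fluorescence ratio is a statistical outlier from its plate by either plate-standardised score or position-corrected B-score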
PostGolgi ctrl – yeast control strain growth, post-Golgi counter-screen | efflux-deficient yeast background strain, growth absorbance A615, 16 h | inhibition, % at 10 µM | 5% of 98,000 active | AID 738
* marks the source's active call; other numbers are inactive results. Unless noted, no stated cut-off is given here; in the data, active means inhibition above about 30%; inactive means the rest.

`CCOC(=O)c1[nH]c2c(c1C)C(=O)CC(c1ccc(OC)c(OC)c1)C2` (configuration not stated) gave Smad3 inh -3, PostGolgi yeast -6, hDAT+cocaine -0.58, TNAP act mid DEA 0.9, Cav3 T inh 0.061 and PostGolgi ctrl 24.
`CCCCn1c(=O)n(Cc2cccc(F)c2)c(=O)c2c1ncn2Cc1ccco1` gave Smad3 inh -3, PostGolgi yeast -10, hDAT+cocaine -0.029, TNAP act mid DEA 1, Cav3 T inh -4.3 and PostGolgi ctrl 39*.
CC1(C)NC(=O)N(CCOCCOc2c(Cl)cc(Cl)cc2Cl)C1=O was read as Smad3 inh 7, PostGolgi yeast -5, hDAT+cocaine -0.84, Cav3 T inh 0.1 and PostGolgi ctrl 4.
Screening Cc1ccc2cc(C)c3nnc(SCC(=O)Nc4nc5c(s4)CCCC5)n3c2c1C returned PostGolgi yeast 5, hDAT+cocaine 1.9, Cav3 T inh -5.3* and PostGolgi ctrl 0.
`Cc1ccc2c(c1)N(CC(=O)N1CCCCC1c1cccnc1)C(=O)CO2` (configuration not stated) gave Smad3 inh 3, PostGolgi yeast 2, hDAT+cocaine 0.19, TNAP act mid DEA 0.8, Cav3 T inh 1.5 and PostGolgi ctrl 6.
`O=C(O)CCc1nc(-c2ccccc2)no1` gave Smad3 inh 12, PostGolgi yeast 4, hDAT+cocaine -0.13, TNAP act mid DEA 0.9, Cav3 T inh -0.56 and PostGolgi ctrl 1.
Screening Cc1ccc(-c2nc(CS(=O)(=O)CC(=O)N3CCc4ccccc4C3)c(C)o2)cc1 returned Smad3 inh -1, PostGolgi yeast 11, hDAT+cocaine 0.51, TNAP act mid DEA 0.9, Cav3 T inh -9* and PostGolgi ctrl 12.
COc1ccc(/C=C(/C(=O)c2ccc(Cl)cc2Cl)n2cncn2)cc1 was read as PostGolgi yeast 85*, hDAT+cocaine 0.49, Cav3 T inh -1.9 and PostGolgi ctrl 33*.
`COc1cccc(CNC(=O)C2CCN(S(=O)(=O)c3cnc[nH]3)CC2)c1` gave Smad3 inh 1, PostGolgi yeast 3, hDAT+cocaine -0.53, TNAP act mid DEA 0.9, Cav3 T inh 0.16 and PostGolgi ctrl 5.
Cc1noc(C)c1COC(=O)CCC(=O)c1ccc(F)cc1 was read as Smad3 inh -6, PostGolgi yeast 3, hDAT+cocaine -0.15, TNAP act mid DEA 1, Cav3 T inh -0.38 and PostGolgi ctrl 2.
For Fc1ccccc1Cn1nnc(-c2ccc3c(c2)OCO3)n1 the results were Smad3 inh 11, PostGolgi yeast 6, hDAT+cocaine 0.7, Cav3 T inh -1.7 and PostGolgi ctrl 4.
`Cc1ccc(-n2c(C)cc(C(=O)CSc3nncs3)c2C)cc1` gave Smad3 inh 5, PostGolgi yeast -4, hDAT+cocaine 0.29, TNAP act mid DEA 1, Cav3 T inh -1.9 and PostGolgi ctrl 48*.
`OCCn1nc2c3ccccc3nc-2n(-c2ccccc2)c1=S` gave Smad3 inh 8, PostGolgi yeast 0, hDAT+cocaine -7.2*, TNAP act mid DEA 0.9, Cav3 T inh -0.22 and PostGolgi ctrl 5.
`O=C(O)c1cc(-c2ccccc2)c(N2CCOCC2)s1` gave Smad3 inh 2, PostGolgi yeast 1, hDAT+cocaine -0.036, TNAP act mid DEA 0.9, Cav3 T inh 1.7 and PostGolgi ctrl 9.
`CC1c2[nH]c3ccccc3c2CCN1C(=O)Nc1ccccc1` (configuration not stated) gave Smad3 inh 7, hDAT+cocaine -0.35 and Cav3 T inh -12*.
Screening OCCCn1c(C(CO)Nc2nc(-c3ccc(Cl)cc3)cs2)nc2ccccc21 (configuration not stated) returned hDAT+cocaine 2.5* and Cav3 T inh -0.65.
For COc1ccc(NC(=S)Nc2ccc(N)c([N+](=O)[O-])c2)cc1 the results were PostGolgi yeast 15, hDAT+cocaine -0.09, Cav3 T inh -1.2 and PostGolgi ctrl 8.
`CCc1nnc(NC(=O)c2cccc(S(=O)(=O)N(C)c3ccccc3)c2)s1` gave Smad3 inh 0, PostGolgi yeast -10 and PostGolgi ctrl 17.
For CCCCN(CC)c1nc(-c2ccncc2)nc2ccccc12 the results were Smad3 inh -3, PostGolgi yeast 5, hDAT+cocaine 0.74, Cav3 T inh -2.4 and PostGolgi ctrl 63*.
`O=C(N/N=C1/CCCc2ccccc21)C(c1ccccc1)c1ccccc1` gave PostGolgi yeast 3, hDAT+cocaine -0.21, Cav3 T inh -0.67 and PostGolgi ctrl 13.
Screening O=C(c1cc2sccc2n1Cc1ccc(F)cc1)N1CCCc2ccccc21 returned Smad3 inh 4, hDAT+cocaine 0.25 and Cav3 T inh -3.8*.
Nc1ccc(S(=O)(=O)N2CCCC2)cc1 was read as Smad3 inh 0, PostGolgi yeast 4, hDAT+cocaine 0.023, TNAP act mid DEA 0.9, Cav3 T inh 1.5 and PostGolgi ctrl 19.
Screening CSc1nc(-c2ccccc2O)nc(-c2ccccc2O)n1 returned Smad3 inh 6 and TNAP act mid DEA 0.9.
Screening CC1(C)CC(=O)/C(=C(\O)c2ccccc2)C(=NCCO)C1 returned PostGolgi yeast 7, hDAT+cocaine -1.1, Cav3 T inh 2 and PostGolgi ctrl 4.
For CCCn1c(SCC(=O)NCCc2ccc(Cl)cc2Cl)n[nH]c1=O the results were Smad3 inh -2, PostGolgi yeast 1, hDAT+cocaine 3.4*, TNAP act mid DEA 0.7, Cav3 T inh 0.085 and PostGolgi ctrl 6.
`CNC(=O)NC1CCCc2ccccc21` (configuration not stated) gave Smad3 inh -1, PostGolgi yeast 6, hDAT+cocaine -0.035, TNAP act mid DEA 0.9, Cav3 T inh 0.97 and PostGolgi ctrl -1.
CC(=O)CSc1nc2ccccc2s1 was read as Smad3 inh 9, PostGolgi yeast 4, hDAT+cocaine -1.1, Cav3 T inh 1.3 and PostGolgi ctrl 26.
Screening CCC(=O)NCCC(c1ccco1)c1ccccc1OC (configuration not stated) returned Smad3 inh -4, PostGolgi yeast 1, hDAT+cocaine 0.19, TNAP act mid DEA 0.9, Cav3 T inh 0.88 and PostGolgi ctrl 0.
For CCN(CC)C(=O)C1CCN(Cc2ccc(Br)cc2)CC1 the results were Smad3 inh 1, PostGolgi yeast 61*, hDAT+cocaine -0.26, TNAP act mid DEA 1.1, Cav3 T inh 0.18 and PostGolgi ctrl 6.
